# Bioassay records (PubChem BioAssay)
# D3 antag: qHTS of D3 Dopamine Receptor Antagonist: qHTS. D3R cells, DiscoveRx beta-arrestin luminescence, antagonist mode; stronger effect = lower value. max response, negative = inhibition, %. AID 652054, 2013. actives 2.5% (n = 360,000). D(3) dopamine receptor (Homo sapiens), P35462; in the data active means max response below about -50%; inconclusive means no clear call, values can overlap the other calls; further: on the % scale 0 is the no-effect control and ±100 the full control effect
# Target sequence (P35462 whole entry, looked up): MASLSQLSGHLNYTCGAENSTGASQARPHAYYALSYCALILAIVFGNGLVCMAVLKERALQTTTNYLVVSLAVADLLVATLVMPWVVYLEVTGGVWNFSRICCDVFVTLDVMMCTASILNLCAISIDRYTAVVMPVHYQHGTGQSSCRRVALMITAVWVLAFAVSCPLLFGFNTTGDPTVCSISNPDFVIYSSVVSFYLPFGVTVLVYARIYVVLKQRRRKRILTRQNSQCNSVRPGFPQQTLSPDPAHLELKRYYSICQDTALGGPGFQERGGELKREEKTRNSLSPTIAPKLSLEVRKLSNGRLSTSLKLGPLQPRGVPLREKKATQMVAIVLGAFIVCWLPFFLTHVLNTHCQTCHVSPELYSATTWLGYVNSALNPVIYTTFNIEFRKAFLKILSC
#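 Cells plated overnight at 1500 cells/well, then exposed to library compounds with dopamine controls for 90 minutes at 37 degrees C. DiscoveRx reagent added for 30–60 minutes at room temperature; luminescence read, quantitative HTS format.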
# IL-1B inflam inh: qHTS for Inhibitors of Inflammasome Signaling: IL-1-beta AlphaLISA Primary Screen. THP-1 LPS/ATP IL-1B secretion, AlphaLISA, 16 h; stronger effect = lower value. activity change, % at 57.5 µM. actives 4.7% (n = 360,000). AID 743279, 2014; in the data active means activity change below about -50%; inconclusive means mostly about -30% to -49%; further: on the % scale 0 is the no-effect control and ±100 the full control effect
#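 THP-1 cells pretreated 1 hr with compounds (up to 57.5 uM final), then stimulated with LPS (250 ng/mL final) plus ATP (1.25 mM final); secreted IL-1B measured by AlphaLISA after 16 hr, decreased signal indicating inhibition.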
# ATXN viability: Viability Counterscreen for Primary qHTS for Inhibitors of ATXN expression; S2 cells (HEK-293 line with an ATXN2-luciferase reporter) viability, CellTiter-Fluor protease fluorescence, 24 h; Potency, µM (titrated, usually from 56.7 µM), most hits filed as cytotoxic; actives 0.49% (n = 400,000); further: potency means the concentration at half of the fitted maximal effect; nearly all actives have a fitted effect of over 40% in size
# a7 integrin act: qHTS for Activators of Integrin-Mediated Alleviation for Muscular Dystrophy; alpha7betagal myoblasts, beta-gal FDG fluorescence, 48 h; actives 0.064% (n = 350,000); Potency, µM (doses to about 38.3 µM), for inactives: at the highest dose activation, usual class: activators;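 further: potency means the concentration at half of the fitted maximal effect; 100% = response of the positive control SU9516; nearly all actives have a fitted effect of over 60% in size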
#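 Alpha7betagal+/- myoblasts (passage 13) were plated 16-24 hr, then exposed to compounds (1:260 dilution of DMSO stock) for 48 hours at 37C. After MPER lysis, β-galactosidase reporter activity was read as FDG fluorescence (ex 480/em 540) after 30 minutes.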
# ATXN2 expr inh: Primary qHTS for Inhibitors of ATXN expression. HEK-293 ATXN2-luciferase reporter, luminescence, 24 h. Potency, µM (titrated, usually from 57 µM), for the others: top-dose activity change, negative = inhibition, usual class: inhibitors. actives 0.72% (n = 360,000). AID 1745845, 2022; further: potency means the concentration at half of the fitted maximal effect; on the % scale 0 is the no-effect control and ±100 the full control effect; nearly all actives have a fitted effect of over 55% in size
#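 qHTS (up to 57 uM final) was run with 24 h compound exposure of reporter cells at 37 °C. Each well was multiplexed: SteadyGlo luminescence measured ATXN2-luciferase expression after a fluorogenic Gly-Phe-AFC viability readout (25 uM final).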
# DRD3 agonist: qHTS of D3 Dopamine Receptor Agonist: qHTS | D(3) dopamine receptor (Homo sapiens), P35462 | D3R DiscoveRx beta-arrestin cells, luminescence, 90 min | max activation, % | actives 0.58% (n = 410,000); in the data active means max activation above about 30%; further: 0% is about no effect
#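 Agonist mode: compounds and dopamine controls were applied to plated cells for 90 min at 37 degrees C after an overnight attachment at 1500 cells/well. Luminescent read-out followed 30 - 60 minutes at room temperature with DiscoveRx detection reagent.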
# The depositor's hits bear a star; i = inactive; u = inconclusive; x = no result shown. Compounds with a hit are over-represented: about 7% of the library has one in this group of screens. Unless noted, the call rests on the fitted dose curve; in most records, active means well fitted curve in the direction sought with a large enough effect; inconclusive means small, poorly fitted or top-dose-only effect, or another doubt; inactive means no such curve, though single readings can be large; an effect the other way counts as inactive or inconclusive.
SMILES,D3 antag,IL-1B inflam inh,ATXN viability,a7 integrin act,ATXN2 expr inh,DRD3 agonist
CCN(CC)C(=O)[C@H]1CC(CC(=O)NCc2cccc(C(F)(F)F)c2)C(=O)N2CCc3c([nH]c4ccccc34)[C@]12C (stereo partly drawn),2.5,u,x,-11.7%,u,3.3
O=C(CN1CCN(C(=O)C2CCN(C(=O)/C=C/c3ccccc3)CC2)CC1)Nc1ccc(F)cc1,11.4,-83.4*,i,-2.4%,6.7%,5.6
Cc1occc1-c1nnc(SCC(=O)NC(=O)NC(C)C)n1N,-24.9,5.5,i,-0.2%,2.9%,11.4
CCn1cc(C(=O)NCc2ccc3c(c2)OCO3)c(=O)c2cc(F)c(N3CCN(C(=O)c4ccco4)CC3)cc21,35.9,-59.3*,u,-37.8%,u,2.5
O=C(/C=C/c1ccccc1)NC(NC(=S)Nc1cc(Cl)ccc1Cl)C(Cl)(Cl)Cl (stereo not drawn),u,-65.8*,u,-58.4%,u,-26.1
CN1CCN(c2ccc(CNC(=O)C3(C)Cc4c(-c5ccccc5)ccnc4O3)cc2)CC1 (stereo not drawn),-62.3*,-22.0,i,x,-10.0%,-15.0
Cc1cc(OCC(O)CN2CCN(c3ccccn3)CC2)cc(C)c1Cl (stereo not drawn),-3.0,-69.0*,i,-10.7%,-5.3%,51.0*
CCOc1ccccc1C1NC(=O)NC(C)=C1C(=O)OC1CCCCC1 (stereo not drawn),4.6,-67.9*,i,21.6%,-29.1%,2.0
CC(C)(C)c1ccc(/C=N/Nc2nncn2N)cc1,u,-23.4,i,-31.7%,-5.0%,-5.4
Cn1c(NC(=O)c2ccccc2)c(-c2cccs2)c(=O)c2ccccc21,7.0,-25.8,i,22.1%,6.8%,12.6
COc1ccc(-c2cc3ccc(OC(C)C(=O)O)cc3oc2=O)cc1 (stereo not drawn),4.4,23.2,x,u,-31.9%,2.0
CCOc1cc(NC(=S)NCCCN2CCOCC2)c(OCC)cc1NC(=O)c1cccs1,-8.1,0.0,i,-9.2%,-11.1%,-14.3
CC[n+]1c(/C=C2/C=C(C)CC(C)(C)C2)sc2ccc(OC)cc21,20.6,-112.3*,x,-66.6%,u,-0.6
C#Cc1ccc(CN2CCN(Cc3ccsc3)C(CCO)C2)cc1 (stereo not drawn),u,8.3,i,-25.8%,-7.1%,-21.1
CCOc1ccc(Cl)cc1CNCCNCC(C)O (stereo not drawn),-70.9*,-8.7,i,-38.2%,0.0%,-32.9
C=CCn1c(=NC(=O)c2ccc(S(=O)(=O)N3CCc4ccccc4C3)cc2)sc2cc(S(N)(=O)=O)ccc21,-1.2,105.0,i,-42.8%,-26.2%,5.6
COc1ccc(/C=N/NC(=O)CNC(=O)/C=C/c2ccccc2OC)cc1,-18.3,42.6,i,-23.6%,-12.7%,-26.9
COc1ccc(CC(N)c2csc(NC(=O)Nc3ccccc3Cc3ccccc3)n2)cc1 (stereo not drawn),u,-51.9*,u,x,u,-11.9
CN1CCCC1CCNc1ccc2oc3ccccc3c(=O)c2c1 (stereo not drawn),28.5,-79.2*,u,-30.5%,u,-0.7
COc1ccc(Oc2ccc(C(F)(F)F)cc2N)cc1,-22.0,-18.2,i,-26.5%,-3.9%,0.8
C=CCn1c(=O)c(C(=O)NCc2ccc3c(c2)OCO3)c(O)c2cc(OC)c(OC)cc21,22.4,-21.5,i,-4.0%,-13.5%,9.8
CCCCN(C)CCNC(=O)c1cc2c(-c3cccc(OC)c3)nn(C)c2s1,-78.1*,-86.7*,u,-44.8%,-25.0%,-18.9
Cc1nc(N2CCN(c3ccccn3)CC2)c2c(C)c(C(=O)Nc3c(F)cc(F)cc3Br)sc2n1,39.8,-23.8,i,4.8%,-20.4%,39.3*
COc1ccc(/C=C2\SC(=O)N(CCNC(=O)Cn3cnnn3)C2=O)cc1,16.3,-28.2,i,-14.5%,23.3%,-6.3
CC(=O)Nc1sc2c(c1CN1CCCC1)CCCC2,-9.4,2.4,i,0.0%,-5.1%,-8.3
